Assay outcomes deposited in PubChem BioAssay by Broad Institute.
Tgondii IFNg – T. gondii growth inhibition under IFN-gamma | Toxoplasma gondii growth in IFN-gamma-treated host cells; stronger effect = lower value | activity change, negative = inhibition, % (concentration not given with the values) | 3.8% of 69,000 active; in the data active means activity change below about -70%, passing the limit was not always enough;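 further: host cells are HeLa cells infected with Toxoplasma gondii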
Of the large screens only hits and unclear results are named; the others gave an inactive call; ! = not confirmed by another sample. The full list was thinned out, with hits kept by preference.

CN(C)CC1(O)CCCN(Cc2ccccc2OCC(=O)O)CC1 (configuration not stated)	none
Cc1ccc(C(O)CN2CCN(Cc3ncccc3C)CC2)c(C)c1 (configuration not stated)	none
CCN1CC2(CCC1=O)CCN(C(=O)C1CCOCC1)CC2	none
O=C(Nc1ccc(N2CCOCC2)c(F)c1)c1ccnc(N2CCOCC2)c1	none
Cc1ccc(-c2nc(Cn3nnc(C(=O)NCCCc4ccccc4)c3C)c(C)o2)cc1	none
COc1ccc(-c2nc3c(s2)CN(C(=O)Nc2ccc(Br)cc2)CC3)cc1	Tgondii IFNg -93
CC(=O)Nc1ccc(NS(=O)(=O)c2ccc3[nH]c(=O)ccc3c2)cc1	none
CCc1ccc(CNC(=O)c2nc(Nc3cccc(C)c3)c3ccccc3n2)cc1	Tgondii IFNg -98
CC(C)(C(=O)NCC(F)(F)C(F)(F)F)C(=O)N[C@@H]1C(=O)Nc2ccccc2-c2ccccc21	Tgondii IFNg -89
CCc1ccc2c(c1)cc(S(=O)(=O)c1ccccc1)c(=O)n2CC(=O)NC(C)CC (configuration not stated)	none
O=C(N[C@@H]1CC[C@H](CCNS(=O)(=O)c2ccc(F)cc2)O[C@H]1CO)C1CCC1	none
COCCOc1ccccc1NC(=O)c1ccc(Cl)cc1	none
Cc1ccc(Nc2nc(C(=O)Nc3ccc(Cl)cc3)nc3ccccc23)cc1	none
COc1ccc2c(c1)OCC(Cc1ccc(OC)c(OC)c1)C2=O (configuration not stated)	none
COCCCNC(=O)c1ccc(-c2nc(CN3CCN(c4ccccc4)CC3)c(C)o2)cc1	none
CC(C)CN1C(=O)N(CCCc2cccnc2)C(=O)C12CCN(Cc1ccccn1)CC2	none
CCOc1ccc(-c2nc(Cn3nnc(C(=O)Nc4cc(C)ccc4C)c3C)c(C)o2)cc1	none
Cc1ccc(-c2nc(Cn3nnc(C(=O)Nc4cc(C)cc(C)c4)c3C)c(C)o2)cc1	none
O=C(CCCCCCC(=O)Nc1ccccc1)NO	Tgondii IFNg -84!
CN1CCCN(CC2(O)CCNC2)CC1 (configuration not stated)	Tgondii IFNg -94
CC(C)(C)c1ccc(-c2nc3ccccc3[nH]2)cc1	Tgondii IFNg -87
COc1ccccc1NC(=O)c1nc(Nc2ccc(Cl)cc2)c2ccccc2n1	none
CC1CCCCN1S(=O)(=O)c1ccc(NC(=O)c2cnccn2)cc1 (configuration not stated)	none
Cc1cccc(NC(=O)N2CCc3nc(-c4ccccc4)sc3C2)c1	none
COc1ccc(-c2nc(CN3C(=O)C(O)(c4cccc(F)c4)c4ccccc43)c(C)o2)cc1 (configuration not stated)	Tgondii IFNg -74
CCOc1ccccc1C(=O)NCCc1sc(-c2ccc(Cl)cc2)nc1C	Tgondii IFNg -106
COc1ccc(CNC(=O)c2nnn(Cc3nc(-c4ccc(C)cc4)oc3C)c2C)c(OC)c1	Tgondii IFNg -99
Cc1cc(C)n(S(=O)(=O)c2ccccc2)n1	none
COCC1CN(C(=O)COc2ccccc2)Cc2c1cnn2C (configuration not stated)	none
CCc1nccc(-c2c(-c3ccccc3)ncn2CCN2CCOCC2)n1	Tgondii IFNg -80.1
CC[C@@H]1C(=O)N(C)c2cnc(Nc3ccc(C(=O)NC4CCN(C)CC4)cc3OC)nc2N1C1CCCC1	Tgondii IFNg -76.0
COc1ccc2c(OCc3nnc4ccc(-c5ccccc5)nn34)ccnc2c1	none
O=C(NC1CC(=O)N(Cc2ccccc2)C1)c1cc2n(n1)CCNC2 (configuration not stated)	none
CC(C)c1noc(-c2cc(=O)n(CC(=O)Nc3ccc(F)cc3)c3ccccc23)n1	none
O=C(Nc1ccc2c(c1)OCO2)c1cc(-c2ccccc2)oc1C(F)(F)F	none
CCCCc1nnc(NC(=O)C2CC(=O)N(CCc3c[nH]c4ccc(OC)cc34)C2)s1 (configuration not stated)	none
Cc1oc(-c2ccc(C(=O)NCc3cccs3)cc2)nc1CN1CCc2ccccc21	Tgondii IFNg -94
COC(=O)c1c(NCCN2CCC(C)CC2)c2cccc(Cl)c2[nH]c1=O	none
CC1Cc2cc(CN(C)C(=O)CCS(=O)(=O)c3cccc4cccnc34)ccc2O1 (configuration not stated)	none
Cc1cc(-c2ccccc2CO)ccc1NC(=O)c1cccnc1	none
c1ccc2c(c1)CCc1ccccc1NC2	none
COc1ccc(NC(=O)Nc2ccc(OC)c(OC3CCCC3)c2)cc1OC1CCCC1	none
O=S1(=O)Cc2cnc(NCC3CC3)nc2[C@H]2CN(Cc3ccc(F)cc3)C[C@@H]21	none
CN1CC(c2ccccc2)C2(CCN(C(=O)c3cccn3C)CC2)C1=O (configuration not stated)	none
O=C(c1ccc(F)cc1)N1CCCn2nnc(Cn3cccn3)c2C1	none
Cc1ccc(Cl)cc1NC(=O)c1nnn(Cc2nc(-c3ccccc3)oc2C)c1C	none
Cc1cccc(CN2C[C@H]3[C@H](C(=O)N4CCOCC4)CCS(=O)(=O)[C@H]3C2)c1	none
CC(C)CCn1c(=O)n(CCC(=O)N2CCCC2)c2cc(C(=O)O)ccc21	none
CCn1cc(CN(C)C(=O)c2ccc(NC(=O)c3ccoc3C)cc2)cn1	none
O=C(Nc1ccc(F)cc1)N1C[C@H]2CC[C@@]3(N=C(c4ccccc4)NC3=O)[C@@H]2C1	none
CCn1ccnc1CC1COc2ccccc2O1 (configuration not stated)	none
CCOC(=O)c1ccc(-n2sccc2=O)cc1	none
COc1ccc(S(=O)(=O)N(C)C[C@@H]2OCCCC[C@@H](C)Oc3ccc(NC(=O)Cc4ccccc4)cc3C(=O)N([C@@H](C)CO)C[C@H]2C)cc1	none
C[C@H]1CC(=O)NCC/C=C\C[C@H](c2ccc3c(c2)OCO3)NC1=O	none
CN1C(=O)COc2ccc(NC(=O)CN3C(=O)N(C)C4(CCCCC4)C3=O)cc21	none
CC(C)Cc1cc(C(=O)N2CCC(n3cc(-c4ccccn4)nn3)CC2)on1	none
COCCN1C(=O)CCc2cc(NC(C)=O)ccc21	none
Cc1ccc(C2=NOC3CN(C(=O)C4CCN(S(C)(=O)=O)CC4)CC23)cc1 (configuration not stated)	none
Cc1cccc(-c2nnc(-c3nc(NCc4ccccc4)c4ccccc4n3)o2)c1	Tgondii IFNg -107.2
O=c1oc2ccccc2cc1-c1csc(-c2ccccc2Cl)n1	none
CCOc1ccc(C(=O)N2CCC3(CC2)NC(=O)c2ccc(F)cc2N3C)cc1	none
O=C(O)c1nccnc1C(=O)NCc1csc2ccc(Cl)cc12	none
CCOc1ccc(N(Cc2nc(-c3cccc(Cl)c3)oc2C)S(=O)(=O)c2cccs2)cc1	none
CN(Cc1nc2ccc(F)cc2[nH]1)CC1CCNCC1	none
O=S(=O)(c1ccccc1)N1CCC2(CC1)Nc1cc(F)ccc1-n1cccc12	none
Cc1nc(CN2CCOCC3(CNCCO3)C2)cs1 (configuration not stated)	Tgondii IFNg -90
O=C(NCCN1CCc2ccccc2C1)C1CC(=O)N(Cc2ccncc2)C1 (configuration not stated)	none
COCCN1C(=O)CCc2cc(NC(=O)c3ccc(Cl)s3)ccc21	Tgondii IFNg -78
CN(C)C1CCN(C(=O)c2cc(-c3cnc(-c4cccc(F)c4)nc3)cn2C)CC1	none
CN1C(=O)CCc2cc(NC(=O)c3cnccn3)ccc21	none
CC(C)CN1C(=O)N(C)C2(CCN(CC(C)Cc3ccc4c(c3)OCO4)CC2)C1=O (configuration not stated)	none
Cc1cc(Nc2ccccn2)cc(C2CCCN(C(=O)c3n[nH]c4c3CCCCCC4)C2)n1 (configuration not stated)	Tgondii IFNg -85.6
